7 compounds from PubChem BioAssay (NCATS) can be followed below.

Records with an inconclusive call do not appear. Unmarked numbers belong to inactive results. Active and inactive are the calls of the source. Calls come from the whole dose curve; as a rule, active = well fitted inhibition curve with a large enough effect; inconclusive = small, poorly fitted or top-dose-only effect; inactive = flat fitted curve, though single readings scatter.

Holding throughout (test): Cytotoxic Profiling of Annotated Libraries Using Quantitative High-Throughput Screening (AID 1296008); note: nearly all actives have a fitted effect of over 60% in size
Common to all, as to conditions: Five cell lines viability, CellTiter-Glo ATP luminescence, 48-72 h; max response: stronger effect = lower value
(In ATP-based viability assays light output follows the ATP content of the culture.)

The subject of one assay is CRL-7250. The procedure, abridged: (§1)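 Cells exposed to compounds for 48 or 72 hr at 37 degrees Celsius. Viability read as ATP-coupled luminescence with CellTiter-Glo after 10 min at room temperature.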
Another assay relates to HEK293. The procedure, abridged:
as §1

The next assay has as its system HaCat. The procedure, abridged:
as §1

In another assay the test system is KB-3-1. The procedure, abridged:
as §1

The next assay concerns NIH3T3. Put shortly:
as §1
% is set by controls: 0 for no effect and ±100 for the full control effect; potency is the fitted concentration of half-maximal effect.

Turning to `CC(C)c1ccc2c(c1)C(=O)CC1[C@@](C)(C(=O)O)CCC[C@]21C` (stereo not given in full), the max response in the assay on CRL-7250 is 2.88%; with HEK293, 3.51%; in the assay on HaCat, -7.44%; in the assay on KB-3-1, -10.5%; in the assay on NIH3T3, 0.286%.
In the case of `CN(c1ccccc1CNc1nc(Nc2ccc3c(c2)CC(=O)N3)ncc1C(F)(F)F)S(C)(=O)=O`, the Potency is 16.4 µM (active) in the assay with CRL-7250; 2.31 µM (active) in the assay on HEK293; 8.2 µM (active) in the assay on HaCat; 6.51 µM (active) in the assay with KB-3-1; 5.8 µM (active) in the assay on NIH3T3.
For `Cc1cccc(S(=O)(=O)N2CCC[C@@H]2CCN2CCC(C)CC2)c1`, the max response in the assay on CRL-7250 is -2.64%; in the assay on HEK293, -20.7%; with HaCat, -28.1%; with KB-3-1, -9.32%; in the assay on NIH3T3, -11.7%.
For `C[C@@H]1CC[C@]2(C(=O)O)CC[C@]3(C)C(=CCC4[C@@]5(C)C[C@@H](O)[C@H](O)[C@@](C)(CO)C5CC[C@]43C)C2[C@]1(C)O` (stereo not given in full) the same measures were -3.26%, -12.2%, 4.14%, 2.17% and -6.81%.
As to `CC1=CCC(C(C)(C)O[C@@H]2O[C@H](CO[C@@H]3O[C@@H](C)[C@H](O)[C@@H](O)[C@H]3O)[C@@H](O)[C@H](O)[C@H]2O)CC1` (stereo not given in full), the max response in the assay with CRL-7250 is -8.36%; in the assay with HEK293, 2.02%; in the assay with HaCat, 1.99%; in the assay on NIH3T3, 2.56%. In addition, in the assay with KB-3-1, the compound was classed as inactive.
As for `O=C1NC2CCc3nc4ccccc4c(=O)n3C2=Nc2ccccc21` (stereo not given), the max response is 2.4% in the assay on CRL-7250, -3.35% with HEK293, 3.54% with HaCat and 4.44% with NIH3T3. Also, in the assay on KB-3-1, the compound was classed as inactive.
For `CC(=O)OC1C[C@@]2(C)[C@@H](CC[C@@H](C)[C@]23Cc2c(O)cc4c(c2O3)CNC4=O)C(C)(C)[C@@H]1O` (stereo not given in full), the max response in the assay on CRL-7250 was 2.93%; with HEK293, 1.75%; in the assay on HaCat it was 4.03%; with NIH3T3, 1.15%. Moreover, in the assay on KB-3-1, the outcome was inactive.
